The record followed here is PubChem BioAssay (NCATS).

Each structure is given as a SMILES string. Results filed as inconclusive are left out. Where a call stands in place of a potency, no number is given. Activity calls are given as the source filed them. The call rests on the fitted dose curve; in most records, active means well fitted cell-killing curve with a large enough effect; inconclusive means small, poorly fitted or top-dose-only effect; inactive means flat fitted curve, though single readings scatter.

The nature of the experiment: Cell Viability - LYMP2-022 (AID 987). Further: nearly all actives have a fitted effect of over 55% in size. Particulars: LYMP2-022 lymphoblastoid cell viability; series mostly up to 92.2 µM. An excerpt: NIH Chemical Genomics Center [NCGC]
NIH Molecular Libraries Screening Centers Network [MLSCN]
National Institutes of Environmental Health Sciences [NIEHS]
National Toxicology Program [NTP]
We have developed a 1536-well cell-based assay for quantitative high throughput screening (qHTS) against a number of cell lines to determine in vitro cytotoxicity of small molecules. This particular assay uses a human lymphoblastoid cell line (LYMP2-022) purchased from Coriell Institute for Medical Research.
NCGC Assay Protocol Summary:
The CellTiter-Glo luminescent cell viability assay (Promega) is a homogeneous method to measure the number of viable cells in culture. The end point readout of this assay is based on quantitation of intracellular ATP, an indicator of metabolic activity, using the luciferase reaction. Luciferase catalyzes the oxidation of beetle Luciferin to oxyluciferin and light in the presence of ATP. The luminescent signal is proportional to amount of ATP present.
Using the CellTiter-Glo luminescent cell viability assay, the amount of cellular ATP was measured in the lymphoblastoid cell line with complete culture medium following compound treatment for 24 hours. The assay was performed in opaque white Kalypsys 1536-well plates. In the screen, tetraoctylammonium bromide was used as positive control. Library compounds were measured for their ability to cause acute toxicity in the cell line, as reflected by a decrease in intracellular ATP levels, in a concentration-dependent manner. […] AC50 values were determined from concentration-response data modeled with the standard Hill equation.
qHTS protocol for CellTiter Glo lymphoblastoid cellular assay
[Step] [Parameter] [Value] [Description]
1. Reagent; 5 uL; 2500 lymphoblastoid cells/well
2. Time; 5 hr; 37 C incubation
4. Controls; 23 nL; Tetraoctylammonium bromide 6.4pM to 92 uM
5. Time; 24 hr; 37 C incubation
6. Reagent; 5 uL; CellTiter Glo reagent
7. Time; 30 min; Room Temperature
8. Detection; Luminescence; Viewlux plate reader
Keywords: cell viability, cytotoxicity, lymphoblastoid cell line, luminescence, NTPHTS, NTPHTS_NCGC, NIEHS, DSSTox, MLSMR, MLSCN, NIH Roadmap, qHTS, NCGC
Take `CCCCOCCOCCOCCCC`: the Potency entry is “inactive”.
For `C[C@@H]1CC2(OC3C[C@@]4(C)C5=CC[C@H]6C(C)(C)C(O[C@@H]7OC[C@@H](O)[C@H](O)[C@H]7O)CC[C@@]67C[C@@]57CC[C@]4(C)C31)OC(O)C1(C)OC21` (stereo not given in full), the Potency result is “inactive”.
To `CC(C)C(C)C` belongs “inactive”; to `Cc1ccc2ncccc2c1`, “inactive”; to `C=CCn1c(=O)n(CC=C)c(=O)n(CC=C)c1=O`, “inactive”.
To `CC(=O)Nc1ccccc1C` belongs “inactive”.
`CCCCC(CC)CO` (stereo not given): the Potency result is “inactive”.
To `CCN(Cc1ccccc1)c1ccccc1` belongs “inactive”; to `CCCCCCC=O`, “inactive”; to `c1ccc(Nc2ccccc2)cc1`, “inactive”.
To `O=C1OC(=O)c2cc([N+](=O)[O-])ccc21` belongs “inactive”; to `O=C1C=CCCC1`, “inactive”; to `Cc1cc([N+](=O)[O-])ccc1N`, “inactive”.
Turning to `CC(=O)C1(C)CC2=C(CCCC2(C)C)CC1C` (stereo not given), the Potency entry was “inactive”.
With `CCCC(C)CO` (stereo not given) the entry was “inactive”; with `CC/C(C)=N/O`, “inactive”; with `CSc1ccc(C=O)cc1`, “inactive”.
To `Nc1cccc(O)c1` belongs “inactive”.
To `Nc1ccc(F)cc1F` belongs “inactive”; to `CCc1ccccc1`, “inactive”; to `Cc1ccc(Br)cc1`, “inactive”.
Regarding `CC(C)Nc1ccccc1`, the Potency result is “inactive”.
With `CCCCC(CC)C(=O)O` (stereo not given) the entry was “inactive”; with `CCOc1ccc(NC(C)=O)cc1N`, “inactive”.
With `CCCC=O` the entry was “inactive”.
To `CCCCOCCOCCSC#N` belongs “inactive”; to `O=C(O)c1ccccc1[N+](=O)[O-]`, “inactive”.
`CCCCCCCCCCCCOCC1CO1` (stereo not given): the Potency result is “inactive”.
To `CCCCC(CC)COCC1CO1` (stereo not given) belongs “inactive”; to `CSCCC=O`, “inactive”.
As to `O=[N+]([O-])c1cccc(C(F)(F)F)c1`, the Potency result is “inactive”.
To `CCN(C(=O)N(CC)c1ccccc1)c1ccccc1` belongs “inactive”.
Take `CCOc1ccccc1N`: the Potency result is “inactive”.
With `C=Cc1ccccc1C=C` the entry was “inactive”; with `CC/C=C1/OC(=O)c2ccccc21`, “inactive”.
With `CCCCC(CC)CNCC(CC)CCCC` (stereo not given) the entry was “inactive”.
With `Cc1ccc2nc(-c3ccc(N)cc3)sc2c1S(=O)(=O)O` the entry was “inactive”; with `CCOc1cccc(N)c1`, “inactive”; with `Cc1ccc2c(c1[N+](=O)[O-])C(=O)c1ccccc1C2=O`, “inactive”.
As to `CC(=O)OCCC(C)C`, the Potency result was “inactive”.
